# Experiments:
# Test in all cases: DAPPL (digital affinity profiling via proximity ligation, sequencing); 10 mM Tris-HCl pH 7.5, 50 mM NaCl, 1 mM DTT, 4% glycerol, room temperature, 30 min; GST-TFs on glutathione beads, 16-mer random dsDNA library, 0.1% formaldehyde crosslink after washing; high values mean tight binding
# Conditions in all cases: protein: recombinant; tags: N-terminal GST; dsDNA, one strand shown
# ERF = molecular target: T1, ERF (Homo sapiens, UniProt P50548 1-548)
# T1 sequence: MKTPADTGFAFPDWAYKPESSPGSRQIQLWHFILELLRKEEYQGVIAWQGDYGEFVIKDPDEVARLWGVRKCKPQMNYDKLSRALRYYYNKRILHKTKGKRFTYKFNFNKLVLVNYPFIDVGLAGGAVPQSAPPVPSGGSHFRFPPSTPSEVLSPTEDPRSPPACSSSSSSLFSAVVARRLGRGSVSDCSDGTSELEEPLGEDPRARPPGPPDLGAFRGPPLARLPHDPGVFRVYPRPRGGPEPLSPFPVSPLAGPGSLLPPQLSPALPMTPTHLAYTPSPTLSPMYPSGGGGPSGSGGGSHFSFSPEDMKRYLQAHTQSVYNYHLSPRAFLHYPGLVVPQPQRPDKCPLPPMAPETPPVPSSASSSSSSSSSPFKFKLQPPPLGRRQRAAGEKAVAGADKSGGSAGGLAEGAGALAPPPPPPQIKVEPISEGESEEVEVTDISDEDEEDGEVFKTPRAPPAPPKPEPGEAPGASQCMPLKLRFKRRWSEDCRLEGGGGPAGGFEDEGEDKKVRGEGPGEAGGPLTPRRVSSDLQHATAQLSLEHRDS
# Outline: (§1)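 Human transcription factors fused to GST were expressed in yeast, captured on glutathione beads, given DNA barcodes and pooled with a GST-only negative control. Pools were incubated with 200 nmole of a 16-mer random double-stranded DNA library in Tris/NaCl/DTT/glycerol buffer at room temperature for 30 min. They were then washed, crosslinked with 0.1% formaldehyde, proximity-ligated (BsaI/T4 ligase, 1 h, 37 °C), PCR-amplified and sequenced on an Illumina NextSeq500. Binding signal is each 6-mer's read frequency for a factor divided by its frequency for the GST control.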
# ETV3L = molecular target: T2, ETV3L (Homo sapiens, UniProt Q6ZN32 1-361)
# T2 sequence: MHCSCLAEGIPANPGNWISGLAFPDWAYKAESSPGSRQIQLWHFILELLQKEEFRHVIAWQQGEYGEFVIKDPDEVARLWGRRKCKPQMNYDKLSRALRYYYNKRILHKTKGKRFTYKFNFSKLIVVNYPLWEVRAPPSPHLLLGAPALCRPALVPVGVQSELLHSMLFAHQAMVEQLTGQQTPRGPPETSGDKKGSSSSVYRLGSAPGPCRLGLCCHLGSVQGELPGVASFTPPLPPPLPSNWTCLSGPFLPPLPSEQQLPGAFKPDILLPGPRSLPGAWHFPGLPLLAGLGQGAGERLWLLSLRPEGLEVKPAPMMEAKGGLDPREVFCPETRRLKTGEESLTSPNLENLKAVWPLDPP
# Outline: as §1
# ETS2 = molecular target: T3, ETS2 (Homo sapiens, UniProt P15036 1-469)
# T3 sequence: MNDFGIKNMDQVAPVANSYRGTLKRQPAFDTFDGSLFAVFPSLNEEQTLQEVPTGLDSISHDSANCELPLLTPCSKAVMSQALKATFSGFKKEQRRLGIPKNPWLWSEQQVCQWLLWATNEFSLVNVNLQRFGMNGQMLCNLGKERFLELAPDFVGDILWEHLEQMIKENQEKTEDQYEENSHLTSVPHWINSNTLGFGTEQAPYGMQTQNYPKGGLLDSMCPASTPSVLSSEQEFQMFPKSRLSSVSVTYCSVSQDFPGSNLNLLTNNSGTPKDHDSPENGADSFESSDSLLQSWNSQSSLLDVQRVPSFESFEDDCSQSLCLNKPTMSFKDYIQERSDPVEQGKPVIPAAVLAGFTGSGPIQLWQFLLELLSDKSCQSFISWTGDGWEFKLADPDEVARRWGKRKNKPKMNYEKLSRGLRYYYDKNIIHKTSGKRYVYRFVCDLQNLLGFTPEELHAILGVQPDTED
# Outline: as §1
# SPDEF = molecular target: T4, SPDEF (Homo sapiens, UniProt O95238 1-335)
# T4 sequence: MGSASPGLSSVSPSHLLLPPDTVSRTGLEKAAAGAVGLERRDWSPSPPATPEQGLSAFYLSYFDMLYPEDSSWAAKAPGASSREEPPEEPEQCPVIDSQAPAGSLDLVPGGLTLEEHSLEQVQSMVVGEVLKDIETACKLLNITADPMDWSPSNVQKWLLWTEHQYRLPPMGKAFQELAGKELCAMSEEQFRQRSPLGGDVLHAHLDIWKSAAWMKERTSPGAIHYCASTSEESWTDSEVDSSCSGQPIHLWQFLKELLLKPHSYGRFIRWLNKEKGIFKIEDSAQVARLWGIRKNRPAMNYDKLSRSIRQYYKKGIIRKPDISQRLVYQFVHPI
# Outline: as §1
# ETV7 = molecular target: T5, ETV7 (Homo sapiens, UniProt Q9Y603 1-341)
# T5 sequence: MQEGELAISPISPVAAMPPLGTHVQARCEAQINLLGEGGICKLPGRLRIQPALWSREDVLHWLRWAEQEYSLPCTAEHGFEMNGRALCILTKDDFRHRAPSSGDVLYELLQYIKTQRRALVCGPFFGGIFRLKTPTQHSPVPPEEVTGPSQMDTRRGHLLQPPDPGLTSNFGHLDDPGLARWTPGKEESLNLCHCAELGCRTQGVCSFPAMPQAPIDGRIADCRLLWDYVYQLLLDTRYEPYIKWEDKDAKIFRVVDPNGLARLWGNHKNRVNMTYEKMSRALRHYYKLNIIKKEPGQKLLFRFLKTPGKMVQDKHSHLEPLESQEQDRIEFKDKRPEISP
# Outline: as §1
# ELF5 = molecular target: T6, ELF5 (Homo sapiens, UniProt Q9UKW6-2 1-255)
# T6 sequence: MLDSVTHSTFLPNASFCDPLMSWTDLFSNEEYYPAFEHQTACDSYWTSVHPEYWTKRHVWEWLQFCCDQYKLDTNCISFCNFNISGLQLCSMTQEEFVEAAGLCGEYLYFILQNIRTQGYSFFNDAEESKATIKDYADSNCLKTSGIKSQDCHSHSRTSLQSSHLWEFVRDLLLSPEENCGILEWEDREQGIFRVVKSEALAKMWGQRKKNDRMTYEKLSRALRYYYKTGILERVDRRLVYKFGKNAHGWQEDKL
# Outline: as §1
# ETV3 = molecular target: T7, ETV3 (Homo sapiens, UniProt P41162-2 1-143)
# T7 sequence: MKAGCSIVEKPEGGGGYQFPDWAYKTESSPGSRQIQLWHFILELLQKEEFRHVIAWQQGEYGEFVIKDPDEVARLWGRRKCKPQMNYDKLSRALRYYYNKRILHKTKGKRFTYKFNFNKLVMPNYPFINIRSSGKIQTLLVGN
# Outline: as §1
# ETV6 = ETV6 (Homo sapiens, UniProt P41212 1-452)
# Chain of ETV6 (P41212 whole entry): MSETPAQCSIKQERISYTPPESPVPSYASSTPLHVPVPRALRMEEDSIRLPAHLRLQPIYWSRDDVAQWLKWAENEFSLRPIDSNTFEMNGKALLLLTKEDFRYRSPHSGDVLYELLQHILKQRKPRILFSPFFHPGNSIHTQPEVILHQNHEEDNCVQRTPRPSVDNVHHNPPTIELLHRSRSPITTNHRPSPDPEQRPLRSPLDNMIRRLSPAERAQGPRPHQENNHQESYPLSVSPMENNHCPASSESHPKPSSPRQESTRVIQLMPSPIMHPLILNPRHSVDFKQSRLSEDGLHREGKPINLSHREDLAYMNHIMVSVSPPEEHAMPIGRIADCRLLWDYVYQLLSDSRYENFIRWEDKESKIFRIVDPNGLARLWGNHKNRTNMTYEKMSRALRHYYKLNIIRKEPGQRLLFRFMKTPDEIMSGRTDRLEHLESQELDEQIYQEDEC
# Outline: as §1
Sequence,binding signal (ERF),binding signal (ETV3L),binding signal (ETS2),binding signal (SPDEF),binding signal (ETV7),binding signal (ELF5),binding signal (ETV3),binding signal (ETV6)
TTGCAT,"1.37 fold enrichment (6-mer frequency, TF over GST control)","1.56 fold enrichment (6-mer frequency, TF over GST control)","1.42 fold enrichment (6-mer frequency, TF over GST control)","1.51 fold enrichment (6-mer frequency, TF over GST control)","1.35 fold enrichment (6-mer frequency, TF over GST control)","1.4 fold enrichment (6-mer frequency, TF over GST control)","1.49 fold enrichment (6-mer frequency, TF over GST control)","1.38 fold enrichment (6-mer frequency, TF over GST control)"
TGTTGC,"1.46 fold enrichment (6-mer frequency, TF over GST control)","1.37 fold enrichment (6-mer frequency, TF over GST control)","1.3 fold enrichment (6-mer frequency, TF over GST control)","1.33 fold enrichment (6-mer frequency, TF over GST control)","1.27 fold enrichment (6-mer frequency, TF over GST control)","1.3 fold enrichment (6-mer frequency, TF over GST control)","1.56 fold enrichment (6-mer frequency, TF over GST control)","1.33 fold enrichment (6-mer frequency, TF over GST control)"
CCTATG,"1.11 fold enrichment (6-mer frequency, TF over GST control)","1.21 fold enrichment (6-mer frequency, TF over GST control)","1.19 fold enrichment (6-mer frequency, TF over GST control)","1.25 fold enrichment (6-mer frequency, TF over GST control)","1.27 fold enrichment (6-mer frequency, TF over GST control)","1.16 fold enrichment (6-mer frequency, TF over GST control)","1.29 fold enrichment (6-mer frequency, TF over GST control)","1.17 fold enrichment (6-mer frequency, TF over GST control)"
ATCCTA,"1.34 fold enrichment (6-mer frequency, TF over GST control)","1.32 fold enrichment (6-mer frequency, TF over GST control)","1.43 fold enrichment (6-mer frequency, TF over GST control)","1.72 fold enrichment (6-mer frequency, TF over GST control)","1.37 fold enrichment (6-mer frequency, TF over GST control)","1.45 fold enrichment (6-mer frequency, TF over GST control)","1.33 fold enrichment (6-mer frequency, TF over GST control)","1.34 fold enrichment (6-mer frequency, TF over GST control)"
ATGCTT,"1.27 fold enrichment (6-mer frequency, TF over GST control)","1.36 fold enrichment (6-mer frequency, TF over GST control)","1.28 fold enrichment (6-mer frequency, TF over GST control)","1.32 fold enrichment (6-mer frequency, TF over GST control)","1.33 fold enrichment (6-mer frequency, TF over GST control)","1.38 fold enrichment (6-mer frequency, TF over GST control)","1.31 fold enrichment (6-mer frequency, TF over GST control)","1.3 fold enrichment (6-mer frequency, TF over GST control)"
TACATA,"1.33 fold enrichment (6-mer frequency, TF over GST control)","1.1 fold enrichment (6-mer frequency, TF over GST control)","1.27 fold enrichment (6-mer frequency, TF over GST control)","1.2 fold enrichment (6-mer frequency, TF over GST control)","1.31 fold enrichment (6-mer frequency, TF over GST control)","1.16 fold enrichment (6-mer frequency, TF over GST control)","1.21 fold enrichment (6-mer frequency, TF over GST control)","1.21 fold enrichment (6-mer frequency, TF over GST control)"
ATATGC,"1.15 fold enrichment (6-mer frequency, TF over GST control)","1.11 fold enrichment (6-mer frequency, TF over GST control)","1.19 fold enrichment (6-mer frequency, TF over GST control)","1.14 fold enrichment (6-mer frequency, TF over GST control)","1.11 fold enrichment (6-mer frequency, TF over GST control)","1.12 fold enrichment (6-mer frequency, TF over GST control)","1.16 fold enrichment (6-mer frequency, TF over GST control)","1.12 fold enrichment (6-mer frequency, TF over GST control)"

# Reference: PMC7862700, “An all-to-all approach to the identification of sequence-specific readers for epigenetic DNA modifications on cytosine”
